{"source": "PubChem BioAssay AID1508600", "about": "(Functional Genomics Laboratory (NCATS/FGL), 2020)", "note": "The whole screen tested about 53,000 sequences, of which about 3,700 (7%) were called active.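 Rule for the calls: active = gene knockdowns whose robust z-score for IL-1 alpha signal is at least 2 or at most -2, so actives lie on both sides; inactive = the rest.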 Many of the other results were omitted from the sample, so actives are more common in it than they were."}
{"assay": "Components of the Cytosolic LPS Sensing Pathway: Gene Identification via Genome-wide siRNA Screen;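 note: robust z of the log signal after scaling to non-targeting control siRNA wells of the plate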", "conditions": "RAW264.7 macrophages, IL-1a HTRF, actives lie on both sides, screened at 100 nM (by protocol), cells primed 5 h with Pam3CSK4 first", "outline": "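IL-1a HTRF of supernatants after 24 hour LipidA transfection of Pam3CSK4-primed (5 hours) RAW264.7 cells, 48h post-siRNA transfection (100 nM). Scores: percent of plate negative-control median, then log-based robust z-score.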"}
{"sequence": "GGCUUAUGUCACCAACUUGTT against Pxdc1", "z-score": "-0.533 (inactive)"}
{"sequence": "GGUCUGGAAAACCAGCUUATT against D630039A03Rik", "z-score": "1.04 (inactive)"}
{"sequence": "GGAAAAUCCCUGUGUCCGATT against Spdye4a", "z-score": "-1.34 (inactive)"}
{"sequence": "CCCGAGACCAUUAAUGAUUTT against Snx3", "z-score": "-0.306 (inactive)"}
{"sequence": "CGACCUACUCUACAGCAAATT against Brinp3", "z-score": "2.6 (active)"}
{"sequence": "GGUUUCUUUCUCUGAGUUUTT against Man2a1", "z-score": "1.62 (inactive)"}
{"sequence": "CCAUCAUGCCCUGUUUGCATT against Cdc42ep3", "z-score": "0.393 (inactive)"}
{"sequence": "GGUUAAGAGCGUACGUUUUTT against Tmem204", "z-score": "1.46 (inactive)"}
{"sequence": "GGAUCUGGAAUCACUGUUUTT against Lmnb2", "z-score": "-0.451 (inactive)"}
{"sequence": "GGAAAUGUAGUGAAGGGUGTT against Ndfip2", "z-score": "2.03 (active)"}
{"sequence": "GCGGGAGUACUACGUCAAUTT against Reps2", "z-score": "-2.07 (active)"}
{"sequence": "GGCACAGAGAACAAUACUUTT against Npy5r", "z-score": "-0.128 (inactive)"}
{"sequence": "GGUGCAUUCCUUGUGAAUGTT against Ctbp2", "z-score": "0.141 (inactive)"}
{"sequence": "CCCAGAGCAUUCCUAUUACTT against Klrg2", "z-score": "-2.84 (active)"}
{"sequence": "GGUACAUAUGUGAUGACCGTT against Cdh4", "z-score": "-0.289 (inactive)"}
{"sequence": "GGAACAAAGAAGUCAAAGATT against Olfr16", "z-score": "-0.765 (inactive)"}
{"sequence": "CCGUAACCCAGAAAAUGUATT against Eva1a", "z-score": "-2.01 (active)"}
{"sequence": "CGACCAGAAGUGGUAUGUCTT against Adra2a", "z-score": "-1.03 (inactive)"}
{"sequence": "CCAAAUGAAAUUAGUCCUCTT against Eif5", "z-score": "-0.347 (inactive)"}
{"sequence": "GGAAGUUUUGGCUUAGGCATT against Tmco5b", "z-score": "1.58 (inactive)"}
{"sequence": "GCAAGAACGCAAGAUUCAATT against Acoxl", "z-score": "0.581 (inactive)"}
{"sequence": "CCCACUGGUUUGUUUAAACTT against Hbegf", "z-score": "0.555 (inactive)"}
{"sequence": "CCUGAUGCCAGUUAACAGUTT against Rcan1", "z-score": "0.516 (inactive)"}
{"sequence": "GGGCAAAAUACAAAAGGAGTT against Mlph", "z-score": "-0.9 (inactive)"}
{"sequence": "GGGAAAGUAAUUGAUAAACTT against Mtrr", "z-score": "0.59 (inactive)"}
{"sequence": "CGAAUGCUUAUUUAGGUUGTT against Kpna4", "z-score": "-0.387 (inactive)"}
{"sequence": "GCUACGGACCAUGUUCAAGTT against Nxpe4", "z-score": "2.93 (active)"}
{"sequence": "CCCAGAAGGAUCUGCUCUUTT against Defa20", "z-score": "-2.17 (active)"}
{"sequence": "GGCUAAAUUAUUGCGCAAATT against C1qbp", "z-score": "2.34 (active)"}
{"sequence": "GCACCUCUACACUUUAGAUTT against Rack1", "z-score": "-0.0792 (inactive)"}
{"sequence": "CCUAUAACAUCCACCUUCATT against Yipf3", "z-score": "-0.508 (inactive)"}
{"sequence": "GCUUUCUCUUAUGGAUCUATT against Olfr700", "z-score": "0.966 (inactive)"}
{"sequence": "GGUGCAUUAUCUUGGUUCGTT against Hmga2", "z-score": "-2.46 (active)"}
{"sequence": "GGACAAAGGCUGUAUUUUCTT against Tgm3", "z-score": "-1.07 (inactive)"}
{"sequence": "GGAAAUUUGUAUCCCGAGUTT against Trp53", "z-score": "-2.14 (active)"}
{"sequence": "GGACGCAUGAUGUGGGUUCTT against Tmem41a", "z-score": "-0.626 (inactive)"}
{"sequence": "GGAAAAAUUCGAGGGACUGTT against Rcan2", "z-score": "1.12 (inactive)"}
{"sequence": "GCAAGAGACCAUGAGAAAUTT against Ccdc18", "z-score": "-0.149 (inactive)"}
{"sequence": "GCUUGGUAAAAUGAAAGUCTT against Klhl12", "z-score": "0.22 (inactive)"}
{"sequence": "GGGUAUGGUUCUGUUGGCATT against Pxmp4", "z-score": "-1.45 (inactive)"}
{"sequence": "GGAAGAAUUCUCAAAGAAUTT against Scyl3", "z-score": "-0.343 (inactive)"}
{"sequence": "CCAAGUGGUACGACCAUGATT against Gcnt3", "z-score": "1.3 (inactive)"}
{"sequence": "CCAUUACAGGGUUUUUUAUTT against Slc37a3", "z-score": "-0.62 (inactive)"}
{"sequence": "CCUAGAGGAUUCAGAUCAATT against Pnmal1", "z-score": "2.24 (active)"}
{"sequence": "GGAGAUUUUGGUGGCUAUUTT against Uqcrfs1", "z-score": "-1.1 (inactive)"}
{"sequence": "GGCCUUCAUGGAUUAUACCTT against Serpinb9", "z-score": "2.09 (active)"}
{"sequence": "GGUACUAAAGAAAUAUCCCTT against Sirt7", "z-score": "0.736 (inactive)"}
{"sequence": "GGAUCAUUUGUUAAUGUACTT against Ddx3y", "z-score": "0.0896 (inactive)"}
{"sequence": "GGCUAUCACACAGCAUAGATT against Rdh7", "z-score": "1.57 (inactive)"}
{"sequence": "GGUGGUACGCAGACUAAAUTT against Ulk1", "z-score": "2.94 (active)"}
{"sequence": "UGAAUAAGGUGUGGUGCUCTT against Vmn1r148", "z-score": "0.607 (inactive)"}
{"sequence": "GGAAAUCCUGGGACAGAACTT against Htatip2", "z-score": "-2.42 (active)"}
{"sequence": "GCCCAUGACCAGUUCAAGUTT against Actn4", "z-score": "0.63 (inactive)"}
{"sequence": "GGGCUACUCAGCCUAUAGUTT against Asic4", "z-score": "1.22 (inactive)"}
{"sequence": "GGGUCCAUGAACUCAAGAUTT against Rrnad1", "z-score": "0.473 (inactive)"}
{"sequence": "CCUGCUUCUCUACAACCAUTT against Olfr1209", "z-score": "-0.817 (inactive)"}
{"sequence": "GCUUCUUAUGAAAAGAUGCTT against Epc2", "z-score": "0.463 (inactive)"}
{"sequence": "GCUCGAUAUCACAGAGAUUTT against Ces5a", "z-score": "-0.177 (inactive)"}
{"sequence": "GGAUGUUUUAACUUGGAAATT against Sema5a", "z-score": "2.25 (active)"}
{"sequence": "CCAGAGUACAGUGUAGUCATT against Hspb6", "z-score": "0.508 (inactive)"}
{"sequence": "GGCAAAGAUGAUGGAAAAATT against Srp68", "z-score": "0.307 (inactive)"}
{"sequence": "UACAUUAGUAGAAUGGAGGTT against Mageb3", "z-score": "-0.598 (inactive)"}
{"sequence": "GGUACGUGAGAGAAUUCUGTT against Trem2", "z-score": "3.14 (active)"}
{"sequence": "GGAAGAACUAGAGUCAUAUTT against Eps8l1", "z-score": "-0.0721 (inactive)"}
{"sequence": "GGCUGAAAAUAUUUUCAGATT against Garnl3", "z-score": "-0.1 (inactive)"}
{"sequence": "GGGUUUUAUCAGCUAAAAATT against Plppr4", "z-score": "2.29 (active)"}
{"sequence": "GCUGGUGAACCAAAAACUCTT against Ccdc3", "z-score": "-0.366 (inactive)"}
{"sequence": "GCGAAUCAGCACUUAUGGATT against Cd2ap", "z-score": "2.65 (active)"}
{"sequence": "GGUACUAAAUAAAAGACCGTT against Dsc2", "z-score": "1.15 (inactive)"}
{"sequence": "CGUGGUUUGUCAAUGAAGGTT against Eprs", "z-score": "0.358 (inactive)"}
{"sequence": "CCUCAAAUUUUGGGUCUCATT against Bcat2", "z-score": "-1.48 (inactive)"}
{"sequence": "GGCUUAAAGGUCCUGUGCUTT against Ighmbp2", "z-score": "-2.89 (active)"}
{"sequence": "CCUAAGAGAUAAGAGCACCTT against Ppa2", "z-score": "0.381 (inactive)"}
{"sequence": "CGCUGAAGUCUUUUCACAATT against Baiap2", "z-score": "0.286 (inactive)"}
{"sequence": "GCAAACUCAAGGCAUACAUTT against A930017M01Rik", "z-score": "4.27 (active)"}
{"sequence": "GGAGGGUGAAGAGAAUGGUTT against R3hdm2", "z-score": "1.14 (inactive)"}
{"sequence": "CCUCGAAACUCAUUUCCAGTT against Prkch", "z-score": "-0.603 (inactive)"}
{"sequence": "GAAUCCCUUCGAGUACGACTT against Fxyd2", "z-score": "3.17 (active)"}
{"sequence": "CGACCAUCUUUACUUUAUCTT against Cilk1", "z-score": "1.61 (inactive)"}
{"sequence": "GUUUUGGAUUCCUCUGUCATT against Olfr1097", "z-score": "-1.69 (inactive)"}
{"sequence": "GCGUGUACAAGGCUAUUCATT against Stk4", "z-score": "1.19 (inactive)"}
{"sequence": "AAUAGACUGGUACUCUCUGTT against Olfr476", "z-score": "1.08 (inactive)"}
{"sequence": "GGAAGGCCCUAGAAAGGACTT against Gm5094", "z-score": "0.209 (inactive)"}
{"sequence": "CCUCCGGAGUAUAAACAAUTT against Nr1i3", "z-score": "0.21 (inactive)"}
{"sequence": "CCCUUGAUUACACCACAGUTT against Cfc1", "z-score": "-2.6 (active)"}
{"sequence": "GCGGAACUUUCAUUGCUGGTT against Rabggta", "z-score": "1.85 (inactive)"}
{"sequence": "GCAGAUCCGAAUCAAUGAGTT against Twf2", "z-score": "0.504 (inactive)"}
{"sequence": "GCUGUGUGACCAGCUGUUGTT against Krtap9-1", "z-score": "0.44 (inactive)"}
{"sequence": "GGUAGAGAUCAUCAAUGCATT against Ggt5", "z-score": "0.0858 (inactive)"}
{"sequence": "GGAAGAUGUGAAAUUGCUUTT against Dars2", "z-score": "2.23 (active)"}
{"sequence": "CCUAAGAUUUUGGAACAAATT against Cenpm", "z-score": "-0.47 (inactive)"}
{"sequence": "GCCAAAGUGUGUGUUGAAGTT against Gng11", "z-score": "-0.296 (inactive)"}
{"sequence": "GGUCUACAGCUACCUGAAUTT against Npc2", "z-score": "0.105 (inactive)"}
{"sequence": "GUGCUAUUCAUGCACAGCATT against Psca", "z-score": "0.0658 (inactive)"}
{"sequence": "GGGUGUUGAUGUCAUUGUGTT against Dbn1", "z-score": "1.51 (inactive)"}
{"sequence": "GCAAUUACCAGUAUGCUACTT against Tbx19", "z-score": "0.914 (inactive)"}
{"sequence": "GGAGGUGAAGCUCAUUGUCTT against Ildr1", "z-score": "-0.165 (inactive)"}
{"sequence": "GCAUAAAGCAGUCAUGCUUTT against Gskip", "z-score": "-0.989 (inactive)"}
{"sequence": "GGGCAUGGGAUUUAAUUCUTT against Dnajc11", "z-score": "1.54 (inactive)"}
{"sequence": "GGACUGGAAAAUAUCAAACTT against Spata5", "z-score": "2.04 (active)"}
{"sequence": "GUGGCAGCUGACAUGAAUGTT against Plac8", "z-score": "-0.138 (inactive)"}
{"sequence": "GCCAGGAAACGACAAUAAATT against Slc5a11", "z-score": "0.731 (inactive)"}
{"sequence": "GGCCUUUGUACAGGACCCATT against Tor2a", "z-score": "-1.01 (inactive)"}
{"sequence": "CCACUUCUACAUACUUAAUTT against Plau", "z-score": "0.62 (inactive)"}
{"sequence": "GGAAUGCUUAAAGCUUUAATT against Clasp2", "z-score": "0.353 (inactive)"}
{"sequence": "GGUGUCAAGAAGAAUGUCCTT against Megf11", "z-score": "3.2 (active)"}
{"sequence": "GCUUCCAAUUACUUAUCCATT against Phc3", "z-score": "-0.0705 (inactive)"}
{"sequence": "GGUUAUCAAAGCUAAGAAUTT against Ifi209", "z-score": "-0.0859 (inactive)"}
